Compounds with a hit are over-represented: about 12% of the library has one in this group of screens.
NS1 inh: blocks influenza NS1 protein function; AID 2326; Potency, µM (doses to about 46.1 µM), inactives show at the top dose activity, positive = more growth; 270,000 compounds, 0.4% hits; calls by dose curve; note: actives are rising curves; nearly all actives have a fitted effect of over 50% in size
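Growth recovery, yeast-based: influenza A NS1 expressed in S. cerevisiae causes slow growth, and suppressors are detected by OD600. The parent strain without NS1 is used as positive control.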
HCV inh: HCV inhibition; Huh7.5.1 HCVcc-Cre infection, luciferase reporter, 44 h; Potency, µM (doses to about 41.8 µM), inactives show at the top dose activity change, negative = inhibition, usual class: inhibitors; 340,000 compounds, 3.4% hits; AID 651820; note: % is set by controls: 0 for no effect and ±100 for the full control effect
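Compounds are dispensed onto cells plated 4 h earlier at 1,000 per well, with HCVcc-Cre virus (about 0.5 moi) added next. Following 44 h of culture, luminescent signal is measured for 15 sec after 15 min with substrate at room temperature.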
SARS PLpro yeast: blocks SARS-CoV papain-like protease in a yeast assay | 330,000 compounds, 0.19% hits | Potency, µM (titrated, usually from 32.9 µM), for the others: at the highest dose activity, positive = growth rescue, hits mostly activators | S. cerevisiae expressing SARS-CoV PLpro, growth rescue; calls by dose curve; note: 0% is about no effect; nearly all actives have a fitted effect of over 55% in size
Pf growth 48h: P. falciparum growth inhibition at 48 hours (one generation); P. falciparum luciferase growth in erythrocytes, 48 h; Potency, µM (doses to about 28.7 µM), for inactives: top-dose activity change, negative = inhibition, hits mostly inhibitors; 310,000 compounds, 5.9% hits; note: % is set by controls: 0 for no effect and ±100 for the full control effect
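Growth was read as firefly luciferase luminescence after a 48 h, 37 C, 5% CO2 exposure of compounds to reporter-bearing P. falciparum cultures (0.1% parasitemia, 2% hematocrit final) in Albumax-supplemented RPMI 1640.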
AMA1-RON2 inh: AMA1-RON2 (P. falciparum) interaction inhibition; AlphaScreen AMA1-biotinylated RON2 peptide binding; Potency, µM (series often up to 58.2 µM), inactives show at the top dose activity change, negative = inhibition, hits mostly inhibitors; 360,000 compounds, 0.2% hits; AID 720542;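 note: 0% = vehicle wells and -100% = peptide control; nearly all actives have a fitted effect of over 45% in size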
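AMA1 (3D7) with his tag at 25 nM final met compounds first, then biotinylated RON2 peptide at 25 nM; detection used donor plus acceptor beads, 10 µg/mL apiece, read by AlphaScreen after 30 min at room temperature.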
Pf growth 96h: inhibits malaria parasite growth, 96 h. 320,000 compounds, 6.9% hits. Potency, µM (top dose mostly 28.7 µM), without a hit: at the top dose activity change, negative = inhibition, usual class: inhibitors. P. falciparum luciferase reporter growth, 96 h; note: % is set by controls: 0 for no effect and ±100 for the full control effect
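Luminescence readout: decreased luciferase signal marks inhibited growth of reporter-expressing P. falciparum in infected red cells (2% hematocrit, 0.05% parasitemia final), exposed to compound two generations (96 h, 37 C, 5% CO2).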
Active calls of the source: *; ? = inconclusive; · = not tested or not shown; [ ] = another dose, or the depositor's remark. Unless noted, calls come from the whole dose curve; as a rule, active = well fitted curve in the direction sought with a large enough effect; inconclusive = small, poorly fitted or top-dose-only effect, or another doubt; inactive = no such curve, though single readings can be large; an effect the other way counts as inactive or inconclusive. Potency is the fitted concentration of half-maximal effect.

SMILES	NS1 inh	HCV inh	SARS PLpro yeast	Pf growth 48h	AMA1-RON2 inh	Pf growth 96h
Cc1c(NS(=O)(=O)c2cccc(C(=O)OCC(=O)c3ccc(Cl)cc3)c2)c(=O)n(-c2ccccc2)n1C	·	-15%	·	·	-11%[11.6 µM]	·
COc1ccccc1NC1=C(N2CCCCC2)C(=O)c2ccccc2C1=O	9%	?	11%	0.046µM*	?	0.093µM*
O=C(Nc1ncccn1)c1ccc([N+](=O)[O-])o1	·	?	0%	8.3µM*	0%	64%
COc1ccc(-c2oc(NC(=O)CCl)c(C#N)c2-c2ccc(OC)cc2)cc1	4%	-25%	5%	·	-1%	9.3µM*
O=C(CCNS(=O)(=O)c1ccc2[nH]c(=O)oc2c1)NCc1ccc(F)cc1	7%	21%	4%	15%	7%	20%
C[C@H]1CN=C(Nc2ccccc2)N1CC1CCCCCC1	-12%	-6%	3%	?	0%	24%
COc1ccc(-n2nc(C(=O)NCC(=O)N3CCC4(CC3)OCCO4)c3ccccc3c2=O)cc1OC	-1%	2%	2%	?	2%	4.7µM*
CCOC(=O)C1=C(C)NC(C)=C(C(=O)OCC)C1C(=O)OCC(=O)NC(C)c1ccccc1 (stereo not drawn)	·	?	3%	?	12%	13µM*
Cc1nc(C)c(-c2csc(NCc3ccco3)n2)s1	-18%	?	-18%	26%	-5%	7%
O=C(c1cc(C2CC2)on1)N1CCCC(N2CCN(c3ccc(F)cc3)CC2)C1 (stereo not drawn)	9%	-21%	2%	?	8%	-1%
Cc1c(C(=O)C(=O)NCc2cccs2)c2ccccc2n1C	·	14%	-11%	19%	6%	24%
CN(C)c1ccc(-c2nn3c(-c4ccccc4Cl)nnc3s2)cc1	-3%	?	5%	?	49%	·
Cc1ccc2cc(CN(CCN(C)C)C(=S)Nc3ccccc3)c(=O)[nH]c2c1C	-8%	10µM*	0%	-22%	-2%	1%
CCc1cc(=O)oc2c(C)c(OC(C)C(=O)N3CCC[C@@H]3C(=O)O)ccc12 (stereo partly drawn)	5%	-3%	-5%	-9%	15%	0%
CN(Cc1ccccc1)C(=O)COC(=O)CCC(=O)c1ccc(F)cc1	·	10%	0%	·	11%	·
COc1cc([N+](=O)[O-])ccc1NC(=O)CSc1nc2ccccc2n1-c1ccccc1	-25%	1%	8%	8.3µM*	·	10µM*
Nc1ccn(CC(=O)NCCNc2ccc([N+](=O)[O-])cn2)c(=O)n1	·	?	-2%	1%	14%	21%
CCOc1ccccc1-n1nnnc1SCC(=O)N(C)C1CCS(=O)(=O)C1 (stereo not drawn)	·	·	·	·	94%	·
CCOC1=C2[C@H](c3ccccc3F)N(S(=O)(=O)c3ccc(C)cc3)C[C@H]2n2c(=O)n(-c3ccccc3)c(=O)n2C1	·	·	·	·	-5%	·
CCn1cc(C(=O)NN)c(=O)c2cc(F)c(N3CCN(C)CC3)cc21	-1%	-15%	-4%	?	68%	12µM*
CS(=O)(=O)N(CC(=O)N1CCN(Cc2ccccc2)CC1)c1cccc([N+](=O)[O-])c1	10%	-1%	5%	?	-2%	2.9µM*
CCc1cccc(C)c1NC(=S)N(CCOC)C(C)c1ccco1 (stereo not drawn)	-2%	-13%	4%	?	0%	10%
COc1ccccc1-c1nnc2sc(-c3ccc(N(C)C)cc3)nn12	-47%	?	19%	?	-5%	12µM*
CCOc1ccc(Cn2c(C)nc([N+](=O)[O-])c2SCC(O)CCl)cc1[N+](=O)[O-] (stereo not drawn)	2%	5%	-1%	10µM*	1%	·
Cc1ccc(C(=O)N/C(=C\c2cn(C)c3ccccc23)C(=O)NCCN2CCOCC2)cc1	3%	-4%	·	?	-1%	?
SMILES	NS1 inh	HCV inh	SARS PLpro yeast	Pf growth 48h	AMA1-RON2 inh	Pf growth 96h
C=CCNC(=O)COc1coc(CN2CCN(C(=O)c3ccco3)CC2)cc1=O	·	7%	-1%	20%	1%	0%
Nc1cc(F)ccc1N1CCCCCC1	·	?	-3%	1µM*	-3%	144%
Cc1cc(C)n2c(SCC(=O)NC3CCCCC3)nnc2n1	2%	3%	1%	17%	-1%	37%
C[n+]1ccccc1/C=C/c1c(F)cccc1F	7%	?	-8%	13µM*	-3%	?
Cc1ccc2nc(-c3ccccn3)c(Nc3ccccc3C)n2c1	·	5µM*	-25%	?	-71%	6%
CN(Cc1cnn(Cc2ccccc2)c1)C(=O)CN=C1NS(=O)(=O)c2ccccc21	·	0%	-5%	-7%	6%	-6%
COCc1cc(C)nc(SCC(=O)Nc2cccc3cccnc23)c1C#N	3%	13%	-12%	15%	105%	12µM*
CNS(=O)(=O)c1cc(Nc2ncnc3sccc23)ccc1C	-2%	?	-1%	·	2%	-16%
CCOc1ccccc1N1CCN(C(=O)c2ccccc2OCc2c(C)noc2C)CC1	·	-1%	2%	?	49%	?
COc1ccc(Cl)cc1N(CC(=O)NC(C)(C)C)S(=O)(=O)c1ccc(C)c([N+](=O)[O-])c1	7%	1%	-1%	?	-5%	4%
COCCNC(=O)c1nc2c(nnn2Cc2cc(C)ccc2C)c(=O)[nH]1	11%	-5%	?	-5%	10%	9.3µM*
O=C1NCCSC1c1ccccc1 (stereo not drawn)	·	4%	·	·	13%	·
CN1CCN(c2cc3c(cc2F)c(=O)c(C(=O)O)cn3-c2ccc(F)cc2)CC1	·	·	·	?	·	6.7µM*
COc1cc(NC(=O)c2cc(-n3cnnc3)ccc2Cl)cc(OC)c1	1%	-21%	?	2%	-4%	13µM*
O=C1C2C(c3ccccc3)C=CC(c3ccccc3)C2C(=O)N1c1ccccn1 (stereo not drawn)	-29%	16%	-6%	33%	9%	1.3µM*
C=C1c2cccc(O)c2C(=O)C2C(=O)[C@]3(O)C(=O)C(C(N)=O)C(=O)[C@@H](N(C)C)[C@@H]3[C@@H](O)[C@H]12 (stereo partly drawn)	·	1%	17%	·	0.89µM*	·
CN1C(=O)Cc2cc(S(=O)(=O)N3CCN(c4ccccc4F)CC3)ccc21	18%	-28%	-2%	?	-3%	10%
CCOc1cc2c(cc1OCC)-n1cccc1C(c1c(O)cccc1OC)NC2 (stereo not drawn)	-4%	?	3%	13µM*	?	-28%
O=C1CSC(c2cccnc2)N1Cc1ccc(Cl)cc1Cl (stereo not drawn)	4%	15%	-2%	?	-3%	9.3µM*
CCN(C(=O)CSc1nnc(Nc2cccc(C)c2C)s1)C1CCS(=O)(=O)C1 (stereo not drawn)	2%	22%	?	8.3µM*	-8%[11.6 µM]	-102%
COc1ccc(NC(=O)CCCn2cc([N+](=O)[O-])cn2)cc1	·	5%	10%	-3%	-6%	45%
CCCCn1c(NC(C)CC)nc2c1c(=O)[nH]c(=O)n2C (stereo not drawn)	-20%	8%	-5%	?	0%	4.7µM*
O=C1CC(C(=O)Nc2cccc3ccccc23)C2(CCCC2)O1 (stereo not drawn)	5%	2%	-9%	22%	-8%	1.5µM*
CCS(=O)(=O)Nc1cc(OC)c(OC)cc1Cc1nccc2cc(OC)c(OC)cc12	-7%	-1%	1%	-28%	-14%	0%

High-throughput results: PubChem, National Center for Advancing Translational Sciences (NCATS)
